Measured values from PubChem BioAssay AID793 (The Scripps Research Institute Molecular Screening Center, 2007).
Hit rate of the full screen: of about 140,000 compounds, about 1,400 (1%) were called active. The sample as a whole holds a higher share of actives than the screen did. Values without a mark were called inactive. Cut-off read from the data, not from the text of the source: active = inhibition above about 17%; inactive = the rest.

molecular target: Neuropeptide Y receptor type 2 (Homo sapiens) (UniProt P49146); assay: blockers of human neuropeptide Y Y2 receptor – cell-based, primary screen (AID 793); details: NPY-Y2 expressing cells, antagonist mode; at 2.7 µM; hits give high values;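 note: 0% = vehicle with agonist challenge and 100% = reference antagonist with challenge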
Sequence (P49146 whole entry, looked up): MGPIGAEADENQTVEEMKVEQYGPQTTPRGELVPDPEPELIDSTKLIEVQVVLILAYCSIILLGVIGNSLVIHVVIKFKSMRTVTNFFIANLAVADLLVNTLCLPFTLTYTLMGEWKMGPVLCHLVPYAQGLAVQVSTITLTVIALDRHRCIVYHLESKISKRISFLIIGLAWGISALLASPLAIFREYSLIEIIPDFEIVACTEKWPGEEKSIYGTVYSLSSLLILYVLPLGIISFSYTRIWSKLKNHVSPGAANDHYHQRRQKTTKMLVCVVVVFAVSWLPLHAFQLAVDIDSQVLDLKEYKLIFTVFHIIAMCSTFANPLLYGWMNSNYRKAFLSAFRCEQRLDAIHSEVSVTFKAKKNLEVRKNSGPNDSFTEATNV

Row | SMILES | inhibition
1 | CCOC(=O)c1c(-c2ccccc2)oc2ccc(OC(=O)N(C)C)cc12 | 4.26%
2 | O=C(CCNS(=O)(=O)c1ccccc1)Nc1ccc(Cl)cc1C(=O)c1ccccc1 | 2.34%
3 | CN1CCN(Cc2ccc(OC(F)(F)F)cc2)CC1 | 3.95%
4 | CN1CCN(C(=S)SCC(=O)Nc2ccc(Cl)cc2C(=O)c2ccccc2)CC1 | 6.46%
5 | O=C(COC(=O)c1ccccc1)Nc1ccc(Cl)cc1C(=O)c1ccccc1 | 34.7% (active)
